Data taken from PubChem BioAssay AID1159580 (chemical genetic matrix, 2015).
Out of some 5,500 compounds screened, about 2,000 (36%) were called active. Another 18% or so got no clear call; they are omitted. Cut-off read from the data, not from the text of the source: active = normalized growth mostly below about 0.91 (no sharp cut-off); inconclusive = no clear call, values can overlap the other calls; inactive = mostly above about 0.92. The list shows a part of the results.

Assay: chemical genetic growth profiling, strain panel (AID 1159580);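 note: tested at 20 µM; growth read once vehicle control cultures reached saturation at 30 °C; 1 = growth at the plate median or of vehicle wells; lower values mean less growth of the strain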
Conditions: S. cerevisiae deletion strains, growth OD

Measured: normalized growth

O=c1c(O)c(-c2ccccc2)oc2cccc(O)c12
active: locus YAL021C, strain ccr4, stronger effect = lower value 0.725 | locus YAL026C, strain drs2, stronger effect = lower value 0.55 | locus YAL030W, strain snc1, stronger effect = lower value 0.881 | locus YBL061C, strain skt5, stronger effect = lower value 0.802 | locus YBR009C, strain hhf1, stronger effect = lower value 0.856 | locus YBR023C, strain chs3, stronger effect = lower value 0.666 | locus YBR171W, strain sec66, stronger effect = lower value 0.838 | locus YBR231C, strain swc5, stronger effect = lower value 0.733 | locus YBR279W, strain paf1, stronger effect = lower value 0.867 | locus YCL011C, strain gbp2, stronger effect = lower value 0.847 | locus YCL016C, strain dcc1, stronger effect = lower value 0.851 | locus YCL061C, strain MRC1, stronger effect = lower value 0.821 | locus YCL069W, strain vba3, stronger effect = lower value 0.816 | locus YCR088W, strain abp1, stronger effect = lower value 0.899 | locus YDR001C, strain nth1, stronger effect = lower value 0.891 | locus YDR069C, strain doa4, stronger effect = lower value 0.788 | locus YDR137W, strain rgp1, stronger effect = lower value 0.372 | locus YDR297W, strain sur2, stronger effect = lower value 0.919 | locus YDR334W, strain swr1, stronger effect = lower value 0.759 | locus YDR335W, strain msn5, stronger effect = lower value 0.852 | locus YDR392W, strain spt3, stronger effect = lower value 0.282 | locus YEL003W, strain gim4, stronger effect = lower value 0.875 | locus YEL037C, strain rad23, stronger effect = lower value 0.893 | locus YEL061C, strain CIN8 (second series), stronger effect = lower value 0.905 | locus YER015W, strain faa2, stronger effect = lower value 0.852 | locus YER016W, strain bim1, stronger effect = lower value 0.914 | locus YER111C, strain swi4, stronger effect = lower value 0.878 | locus YER155C, strain BEM2 (second series), stronger effect = lower value 0.751 | locus YFR010W, strain ubp6, stronger effect = lower value 0.726 | locus YGL167C, strain pmr1, stronger effect = lower value 0.886 | locus YGL173C, strain kem1, stronger effect = lower value 0.599 | locus YGL240W, strain doc1, stronger effect = lower value 0.739 | locus YGL253W, strain hxk2, stronger effect = lower value 0.621 | locus YHR027C, strain rpn1, stronger effect = lower value 0.751 | locus YHR030C, strain SLT2, stronger effect = lower value 0.72 | locus YHR079C, strain IRE1, stronger effect = lower value 0.839 | locus YHR142W, strain chs7, stronger effect = lower value 0.539 | locus YJL092W, strain hpr5, stronger effect = lower value 0.863 | locus YJL095W, strain BCK1 (second series), stronger effect = lower value 0.368 | locus YJL095W, strain BCK1, stronger effect = lower value 0.733 | locus YJL129C, strain trk1, stronger effect = lower value 0.673 | locus YJL154C, strain vps35, stronger effect = lower value 0.917 | locus YJL164C, strain tpk1, stronger effect = lower value 0.826 | locus YJL166W, strain qcr8, stronger effect = lower value 0.836 | locus YJL187C, strain SWE1, stronger effect = lower value 0.84 | locus YJR066W, strain TOR1, stronger effect = lower value 0.741 | locus YKL160W, strain elf1, stronger effect = lower value 0.881 | locus YKR026C, strain gcn3, stronger effect = lower value 0.917 | locus YLL001W, strain dnm1, stronger effect = lower value 0.826 | locus YLL026W, stronger effect = lower value 0.829 | locus YLL041C, strain sdh2, stronger effect = lower value 0.923 | locus YLR027C, strain aat2, stronger effect = lower value 0.842 | locus YLR221C, strain rsa3, stronger effect = lower value 0.815 | locus YLR258W, strain gsy2, stronger effect = lower value 0.84 | locus YLR262C, strain YPT6 (second series), stronger effect = lower value 0.304 | locus YLR320W, strain mms22, stronger effect = lower value 0.661 | locus YLR342W, strain FKS1, stronger effect = lower value 0.827 | locus YLR357W, strain rsc2, stronger effect = lower value 0.821 | locus YLR370C, strain arc18, stronger effect = lower value 0.789 | locus YML120C, strain ndi1, stronger effect = lower value 0.828 | locus YMR058W, strain fet3, stronger effect = lower value 0.206 | locus YMR129W, stronger effect = lower value 0.916 | locus YMR205C, strain PFK2, stronger effect = lower value 0.715 | locus YMR231W, strain pep5, stronger effect = lower value 0.304 | locus YNL071W, strain lat1, stronger effect = lower value 0.568 | locus YNL183C, strain NPR1, stronger effect = lower value 0.793 | locus YNL209W, strain ssb2, stronger effect = lower value 0.725 | locus YNL248C, strain rpa49, stronger effect = lower value 0.795 | locus YNR049C, strain mso1, stronger effect = lower value 0.89 | locus YOR001W, strain rrp6, stronger effect = lower value 0.818 | locus YOR070C, strain gyp1, stronger effect = lower value 0.835 | locus YOR083W, strain WHI5, stronger effect = lower value 0.826 | locus YOR106W, strain vam3, stronger effect = lower value 0.546 | locus YOR231W, strain MKK1, stronger effect = lower value 0.822 | locus YOR265W, strain rbl2, stronger effect = lower value 0.88 | locus YOR270C, strain vph1, stronger effect = lower value 0.445 | locus YOR290C, strain snf2, stronger effect = lower value 0.795 | locus YPL051W, strain arl3, stronger effect = lower value 0.696 | locus YPL078C, strain atp4, stronger effect = lower value 0.779
inactive: locus YDL005C, strain med2, stronger effect = lower value 0.997 | locus YDL040C, strain nat1, stronger effect = lower value 0.953 | locus YDR159W, strain sac3, stronger effect = lower value 0.89 | locus YDR195W, strain ref2 1.02 | locus YGL227W, strain vid30, stronger effect = lower value 0.929 | locus YHR013C, strain ard1, stronger effect = lower value 0.943 | locus YJL115W, strain asf1, stronger effect = lower value 0.906 | locus YKR091W, strain srl3, stronger effect = lower value 0.934 | locus YLR113W, strain HOG1, stronger effect = lower value 0.935 | locus YLR384C, strain iki3, stronger effect = lower value 0.922 | locus YMR125W, strain sto1, stronger effect = lower value 0.991 | locus YNL322C, strain KRE1 (second series), stronger effect = lower value 0.926 | locus YOR080W, strain dia2, stronger effect = lower value 0.925 | locus YPL106C, strain sse1, stronger effect = lower value 0.896 | locus YPL240C, strain hsp82, stronger effect = lower value 0.936 | locus YPL256C, strain CLN2, stronger effect = lower value 0.87
